Gal4-VP16 FLuc – Gal4-VP16 reporter inhibition counter-screen; Drosophila S2 Gal4-VP16 UAS-luciferase, luminescence, 20 h; Potency, µM (top dose mostly 53.6 µM), inactives show at the highest dose activity, negative = inhibition, actives largely listed as inhibitors; actives 3.5% (n = 310,000);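 note: Gal4-VP16 expression switched on by copper sulfate through the metallothionein promoter; nearly all actives have a fitted effect of over 50% in size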
DT40 TDP1 CPT – DT40-hTDP1 cell growth loss with CPT; chicken DT40 Tdp1-/-;hTDP1 cells + 20 nM CPT, ATP luminescence, 48 h; Potency, µM (series often up to 46.2 µM), for the others: top-dose activity change, negative = growth inhibition, hits mostly inhibitors; actives 12% (n = 420,000); AID 686979; note: nearly all actives have a fitted effect of over 55% in size
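Cell growth measured by CellTiter-Glo luminescence after a minimum 48 h, 37 C compound exposure with 20 nM CPT in Tdp1-knockout DT40 cells stably expressing hTDP1, seeded 400/well; qHTS titration format.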
RORg inh – ROR gamma (mouse) transcription inhibition. Drosophila S2 Gal4-RORgamma UAS-luciferase reporter, 20 h. actives 5.4% (n = 310,000). Potency, µM (doses to about 53.6 µM), without a hit: at the highest dose activity change, negative = inhibition, most hits filed as inhibitors. AID 2551. P51450; note: nearly all actives have a fitted effect of over 60% in size
Target sequence (P51450 whole entry, looked up, the tested form may be a part): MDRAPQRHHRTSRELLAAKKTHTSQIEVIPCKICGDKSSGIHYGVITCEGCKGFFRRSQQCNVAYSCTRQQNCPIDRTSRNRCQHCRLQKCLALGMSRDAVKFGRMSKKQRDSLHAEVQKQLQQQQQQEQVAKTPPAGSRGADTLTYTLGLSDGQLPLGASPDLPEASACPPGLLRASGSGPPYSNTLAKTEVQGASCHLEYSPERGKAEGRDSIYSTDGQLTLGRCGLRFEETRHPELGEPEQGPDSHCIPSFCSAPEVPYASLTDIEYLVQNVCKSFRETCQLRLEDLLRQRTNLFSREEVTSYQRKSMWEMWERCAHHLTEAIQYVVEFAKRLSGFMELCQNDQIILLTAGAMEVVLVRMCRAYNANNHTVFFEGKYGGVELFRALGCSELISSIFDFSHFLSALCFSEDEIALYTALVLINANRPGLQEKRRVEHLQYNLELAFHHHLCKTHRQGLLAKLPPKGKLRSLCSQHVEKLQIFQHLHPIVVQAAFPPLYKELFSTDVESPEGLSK
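Compounds are pin-transferred onto Drosophila Schneider cells expressing a copper-inducible Gal4–ROR gamma transactivation domain fusion. After 1 hr, copper sulfate is added to 700 uM final; luciferase is read 20 hr later.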
DT40 TDP1 no CPT – qHTS for Inhibitors of human tyrosyl-DNA phosphodiesterase 1 (TDP1): qHTS in cells in absence of CPT. DT40 Tdp1-/- hTDP1 cells, no CPT, ATP luminescence, 48 h. actives 15% (n = 420,000). Potency, µM (titrated, usually from 46.2 µM), without a hit: top-dose activity change, negative = growth inhibition, usual class: inhibitors. AID 686978, 2013; note: nearly all actives have a fitted effect of over 55% in size
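Camptothecin absent (DMSO only). Human TDP1-complemented DT40 knockout cells, 400 cells/well, 37 °C for minimum 48 hr; ATP measured via CellTiter-Glo, 30 min dark incubation, luminescence.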
12-LOX inh – blocks human arachidonate 12S-lipoxygenase; P18054; Potency, µM (doses to about 108 µM), inactives show top-dose activity change, negative = inhibition, actives largely listed as inhibitors; AID 1671190; purified 12hLO, xylenol orange hydroperoxide absorbance; actives 1.1% (n = 580,000)
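Hydroperoxide product was detected by ferrous iron/xylenol orange as the 573 to 405 nm absorbance ratio. Arachidonic acid at 40 uM (final) was turned over for 30 min at room temperature by 150 nM human 12hLO, pH 7.0 Hepes buffer, after 15 min compound preincubation.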
ELG1 repair inh – inhibitors of ELG1-dependent DNA repair in HEK293T cells; HEK293T ELG1-luciferase reporter, luminescence, 16 h; DNA damage induced by 5-fluorouridine; Potency, µM (highest dose often 46.1 µM), inactives show top-dose activity change, negative = inhibition, actives largely listed as inhibitors; actives 2.3% (n = 330,000); AID 504467; note: nearly all actives have a fitted effect of over 55% in size
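In this reporter screen, reduction of luminescence relative to DMSO vehicle indicated activity. Compounds and 5-fluorouridine were added together to 2,000 cells per well, incubated for 16 hr at 37 °C, then developed with ONE-Glo.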
* hit, by the source's call; i = inactive; ? = inconclusive; / = not tested or not shown; ! = not confirmed by another sample; [ ] = another dose, or the depositor's remark. Only some compounds are listed: those with a hit (about 15% of all), similar ones and a draw of the others. Calls come from the whole dose curve; as a rule, active = well fitted curve in the direction sought with a large enough effect; inconclusive = small, poorly fitted or top-dose-only effect, or another doubt; inactive = no such curve, though single readings can be large; an effect the other way counts as inactive or inconclusive. % is set by controls: 0 for no effect and ±100 for the full control effect; potency is the fitted concentration of half-maximal effect.

SMILES	Gal4-VP16 FLuc	DT40 TDP1 CPT	RORg inh	DT40 TDP1 no CPT	12-LOX inh	ELG1 repair inh
COCc1cn(C[C@H]2CC3CCN2C[C@@H]3C(=O)N2CCN(c3ccccc3OC)CC2)nn1 (stereo partly specified)	/	/	/	/	1.2%	/
CN1C2CCC1CC(OC(=O)c1ccc(Cl)cc1)C2 (stereo unspecified)	-5.1%	?	-3.6%	?	0.0%	-11.3%
COc1cccc(C(=O)c2c(N)c(-c3nc(-c4ccccc4)cs3)c3ccccn23)c1	/	?	/	20.6µM*	-23.6%	/
COc1cc2c(cc1OCc1ccc(Cl)cc1)N(Cc1ccccc1)CC21CCN(C(C)=O)CC1	/	/	/	/	31.6µM*	/
COC(=O)[C@@H]1[C@@H](C(=O)OC)C2(c3ccccc3-c3ccccc32)N(c2ccc(Cl)cc2)N1C#N	4.47µM*	2.59µM*	?	2.59µM*	-4.6%	?
O=C(CCc1nc(C2=CCN(Cc3cccc(Cl)c3)CC2)no1)Nc1ccccc1F	/	14.6µM*	/	11.6µM*	-12.6%	/
Cc1ccc(-c2nc(CN3C(=O)CN=C(c4ccccc4)c4cc(Cl)ccc43)c(C)o2)cc1	/	?	/	?	4.6%	/
Cc1ncc2c(n1)C[C@@H]1CC[C@H]2N1C(=O)Cc1ccccc1	/	/	/	/	48.5%	/
CCOC(=O)c1ccccc1C(=O)OCC	-4.8%	3.8%	-6.8%[10 µM]	-0.1%	2.8%	/
CCCCOC(=O)c1ccc(NC(=O)c2c(O)[nH]c(=O)[nH]c2=O)cc1	/	20.6%	/	-2.0%	-2.0%	/
O=C(Nc1cccc(Cl)c1)OC1CN2CCC1CC2 (stereo unspecified)	?	5.17µM*	?	5.17µM*	?	?
CC(Cc1ccccc1)NC(=O)c1ccc(N)cc1 (stereo unspecified)	-7.7%	8.9%	-9.0%	-8.2%	-8.6%	?
CCCS(=O)(=O)Nc1ccc2n(c1=O)C[C@H]1C[C@@H]2CN(Cc2cn(C)c3ccccc23)C1	/	/	/	/	68.1%	/
O=C(N/N=C/c1cc(Br)c(Br)s1)c1ccncc1	1µM*	13µM*	0.562µM*	9.2µM*	-11.0%	?
COc1cc(C2SCC(=O)Nc3c2c(C)nn3-c2ccccc2)cc(OC)c1OC (stereo unspecified)	15.8%	-20.0%	-6.6%	-8.8%	-5.5%	3.6%
CC(C)(C)NC(=O)NC(=O)CN1CC=C(c2ccccc2)CC1	2.0%	16.4µM*	9.1%	13µM*	35.9%	-6.9%
O=C(COc1ccc2ccccc2c1)N1CCN(CC2CC3C=CC2C3)CC1 (stereo unspecified)	-9.3%	18.4µM*	20.4%	18.4µM*	?	-4.0%
Cc1cc(/C=C2\C(=O)NC(=S)N(C)C2=O)c(C)n1C1CCCCC1	-8.5%	2.1%	?	-33.9%	-6.7%	?
C=CCc1c(C)[nH]c(=S)c(C#N)c1C	?	?	6.31µM*	?	?	-4.1%
O=C1NCCN2CC3(CCNCC3)CC12 (stereo unspecified)	/	/	/	/	62.2%	/
CCOc1ccc(C(=O)Nc2ccc3nc(SCC(=O)N4CCCC4)sc3c2)cc1	/	?	/	?	0.0%	/
Cc1oc(-c2ccccc2Cl)nc1CN1C(=O)CN=C(c2ccccc2)c2ccccc21	7.5%	?	37.0%	20.6µM*	17.8%	?
O=c1c2ccccc2nc(-c2ccco2)n1-c1ccc(Br)cc1	-3.9%	11.6µM*	29.5%	16.4µM*	-3.2%	0.0%
O=c1[nH]sc2cc(F)ccc12	2.82µM*	1.84µM*	2.24µM*	2.31µM*	39.8µM*	8.2%
COC(=O)C1=C(c2ccc(OCc3ccccc3)cc2)C[C@@H]2CC[C@H]1N2C(=O)NCc1ccccc1OC	/	16.4µM*	/	8.2µM*	0.0%	/
SMILES	Gal4-VP16 FLuc	DT40 TDP1 CPT	RORg inh	DT40 TDP1 no CPT	12-LOX inh	ELG1 repair inh
O=C(c1ccncc1)N1CC2CCC(C1)N2Cc1cccs1	/	/	/	/	-0.4%[6.33 µM]	/
CC(C)[C@H]1C(=O)N[C@H](CO)Cc2c[nH]c3cccc(c23)N1C	/	/	/	/	39.8µM*	/
COc1ccc2[nH]c(C)c(CCNCc3cc(OC)c(OC)c(OC)c3)c2c1	17.8µM*	?	?	-59.7%	-23.6%	0.0%
COc1ccc(-c2cc([C@H]3CN4CC[C@H]3C[C@@H]4CNC(=O)CCCC(=O)O)n(C)n2)cc1	/	/	/	/	28.2%	/
CCCCCN1C(=O)c2cc(OC)ccc2[C@@]2(C(=O)OCC)Cc3cc(Cl)ccc3[C@@H]12	/	3.26µM*	/	2.91µM*	?	/
CC(=O)[C@H]1[C@H](C#N)C[C@H]2[C@@H]3CC=C4C[C@@H](O)CC[C@]4(C)[C@H]3CC[C@@]21C	-2.4%	?	1.5%	12.6µM*!	0.6%	4.5%
NS(=O)(=O)c1ccc(N=Nc2c(O)[nH]c(=S)[nH]c2=O)cc1	-0.2%	1.6%	-22.1%	-5.4%	39.8µM*	-42.6%
CCOc1cc(C2NCc3ccccc3-n3cccc32)ccc1O (stereo unspecified)	-0.7%	23.1µM*	3.3%	?	0.0%	-8.5%
N#Cc1cnn2c(C(F)F)cc(-c3ccc(F)cc3)nc12	/	/	/	/	21.1%	/
COC(=O)C[C@@](O)(CCC(C)(C)O)C(=O)O[C@@H]1C(OC)=C[C@]23CCCN2CCc2cc4c(cc2[C@@H]13)OCO4	0.112µM*	/	0.0891µM*	/	13.7%[57.4 µM]	/
CCOc1ccccc1C(=O)N1CCC2(CC1)c1nccn1-c1ccccc1CN2C	/	/	/	/	16.2%	/
Clc1ccc2c(c1)C(c1ccccc1Cl)=NCc1nnc(N3CCN(CCSc4ccccc4)CC3)n1-2	2.8%	25.9µM*	12.4%	?	?	3.3%
CC(=O)O[C@H]1CC[C@]2(C=O)C3CC[C@]4(C)[C@@H](C5=CC(=O)OC5)CC[C@]4(O)C3CC[C@]2(O)C1 (stereo partly specified)	4.8%	/	-5.0%	/	/	/
COCC1CN(C)CC12CCNCC2 (stereo unspecified)	/	/	/	/	10.9%	/
CCn1c(C)c(C(=O)O)c2cc(OC)ccc21	13.5%	-7.7%	3.9%	0.7%	3.5%	0.3%
COC(=O)[C@@H]1[C@@H](CO)[C@@H]2Cn3c(ccc(Br)c3=O)[C@H]1N2Cc1cc(F)ccc1F	/	/	/	/	-3.9%	/
CCC[C@H](N[C@@H](CCC)[C@H](O)c1ccccc1)[C@H](O)c1ccccc1	/	25.9µM*	/	23.1µM*	7.5%	/
c1ccc(C2=NOC3(CCCN(CC4CCCCC4)C3)C2)nc1 (stereo unspecified)	/	/	/	/	0.8%[6.33 µM]	/
O=C(Cc1ccccc1)N1CCN(C2CCCC2)CC1	-11.3%	-2.8%	-2.3%	-13.1%	0.891µM*	3.1%
N#CC1c2ccccc2-n2nncc2CN1Cc1cc(Cl)cc(Cl)c1 (stereo unspecified)	/	1.64µM*	/	1.84µM*	?	/
c1ccc(CN2CCC3(CC(c4cccnc4)=NO3)C2)nc1 (stereo unspecified)	/	/	/	/	-13.4%[6.33 µM]	/
Cn1c(O)c(C(=N)COc2ccccc2)c(=O)n(C)c1=O	-5.8%	-14.5%	27.2%	-9.3%	11.8%	-3.5%

High-throughput results deposited in PubChem by National Center for Advancing Translational Sciences (NCATS).
